Bioassay records: PubChem BioAssay, National Center for Advancing Translational Sciences (NCATS)
PLK1 PBD inh – PLK1 (human) polo-box domain binding inhibition. P53350. Potency, µM, inactives show max response, negative = inhibition, actives largely listed as inhibitors. actives 2.8% (n = 360,000). Plk1 PBD binding of FITC phosphopeptide, fluorescence polarization; also: series mostly up to about 57 µM; % is scaled to controls: 0 for no effect and ±100 for the full control effect; nearly all actives have a fitted effect of over 65% in size
Tau fluor cs – counter-screen for tau fibril formation inhibitors | tau K18 P301L Alexa594 fluorescence, heparin fibrillization | Potency, µM (titrated, usually from 57.7 µM), for the others: at the highest dose activity change, negative = decrease | actives 0.93% (n = 280,000) | AID 1463; also: % is scaled to controls: 0 for no effect and ±100 for the full control effect; nearly all actives have a fitted effect of over 55% in size
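Human tau K18 P301L (15 uM unlabeled, 0.24 uM Alexa 594-labeled) in 100 mM sodium acetate pH 7 with 20 uM heparin, 6 hr at 37 C. ThT 30 uM added, 1 hr ambient; Alexa 594 FP and total fluorescence read at 555/632 nm.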
Tau FP inhib – tau fibrillization inhibition (FP). P10636. K18 P301L tau heparin fibrillization, Alexa594 FP, 6 h. Potency, µM (highest dose often 57.7 µM), without a hit: top-dose activity, negative = inhibition, most hits filed as inhibitors. actives 0.39% (n = 280,000). AID 1468; also: % is scaled to controls: 0 for no effect and ±100 for the full control effect; nearly all actives have a fitted effect of over 55% in size
Target sequence (P10636 561-689 P618L limits assumed): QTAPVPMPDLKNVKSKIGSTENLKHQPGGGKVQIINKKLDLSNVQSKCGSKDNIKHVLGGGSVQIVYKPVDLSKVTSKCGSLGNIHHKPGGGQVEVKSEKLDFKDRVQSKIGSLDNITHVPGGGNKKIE
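Steps: dispense K18 P301L tau (15 uM plus 0.24 uM Alexa 594 tracer, final) in pH 7 sodium acetate; add compound; add heparin (20 uM final); incubate 6 hr, 37 C; add ThT (30 uM final); after 1 hr ambient, read FP.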
Sfp PPTase inh – Sfp phosphopantetheinyl transferase inhibition; actives 3.5% (n = 310,000); Biochemical Sfp PPTase activity, qHTS; Potency, µM, for inactives: largest response in the series, negative = inhibition, most hits filed as inhibitors; Q9F4F7;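 also: the enzyme is Sfp with the accession as filed and its product quenches rhodamine fluorescence; 0% = enzyme reaction without inhibitor and -100% = no enzyme wells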
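Fluorescence-quenching assay: 15 nM Sfp-PPTase preincubated 15 min at room temperature with compound, then 5 uM rhodamine-CoA and 12.5 uM BHQ-2-labelled YbbR peptide added. Fluorescence (ex 525/em 598 nm) read at start and after 30 min; difference gives rate.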
Tau fibril ThT – blocks human tau fibril formation measured by thioflavin T | Potency, µM (doses to about 57.4 µM), for inactives: at the top dose activity, negative = inhibition, actives largely listed as inhibitors | actives 2.1% (n = 270,000) | P10636 | recombinant tau K18 P301L (four-repeat tau fragment), heparin-induced fibrillization, ThT fluorescence; also: % is scaled to controls: 0 for no effect and ±100 for the full control effect; nearly all actives have a fitted effect of over 55% in size
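Heparin-induced (20 uM) aggregation of recombinant human K18 P301L tau, 15 uM unlabeled with 0.24 uM labeled, pH 7 acetate buffer, 6 hr at 37 C with compound. Fibrils quantified by 30 uM ThT fluorescence after 1 hr ambient incubation.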
VDR inhibitor – inhibitors of human vitamin D receptor | actives 0.93% (n = 400,000) | VDR-SRC2-3 peptide fluorescence polarization, 2 h | P11473 | Potency, µM, inactives show max response, negative = inhibition, hits mostly inhibitors; also: % is scaled to controls: 0 for no effect and ±100 for the full control effect
Target sequence (P11473 whole entry, looked up): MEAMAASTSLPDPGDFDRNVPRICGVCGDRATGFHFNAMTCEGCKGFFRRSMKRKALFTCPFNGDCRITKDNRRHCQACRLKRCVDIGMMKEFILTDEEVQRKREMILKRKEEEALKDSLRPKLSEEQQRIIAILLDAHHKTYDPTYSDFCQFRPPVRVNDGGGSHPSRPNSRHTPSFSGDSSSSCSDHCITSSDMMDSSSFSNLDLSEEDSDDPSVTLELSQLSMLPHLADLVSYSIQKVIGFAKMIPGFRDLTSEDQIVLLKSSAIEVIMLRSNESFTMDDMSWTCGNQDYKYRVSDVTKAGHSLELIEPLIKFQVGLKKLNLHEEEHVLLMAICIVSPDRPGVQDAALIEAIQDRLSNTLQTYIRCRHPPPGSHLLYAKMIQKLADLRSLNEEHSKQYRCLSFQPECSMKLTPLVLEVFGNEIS
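Fluorescence polarization assay of small-molecule disruption of VDR binding to coregulator peptide SRC2-3. Compounds and controls pin-transferred, then read after 2 h incubation at ambient room temperature.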
VDR confirm – confirmation of human vitamin D receptor inhibitors | shares compounds with VDR inhibitor | VDR-coactivator inhibition assay, qHTS confirmation | Potency, µM, usual class: inhibitors | actives 89% (n = 840) | AID 602199
VDR FP fluor – confirmation of human VDR-coactivator binding inhibitors, fluorescein label. actives 48% (n = 840). AID 602200. VDR-coactivator binding, fluorescein fluorescence polarization. Potency, µM (doses to about 57.1 µM), for inactives: at the highest dose activity change, negative = inhibition, most hits filed as inhibitors. shares compounds with VDR inhibitor
VDR bla – VDR (human) inhibition, cell-based beta-lactamase validation; shares compounds with VDR inhibitor; VDR beta-lactamase reporter cells, FRET ratio; cells co-treated with VDR agonist LG190178; Potency, µM (titrated, usually from 46.1 µM), inactives show top-dose activity change, negative = inhibition, usual class: inhibitors; actives 23% (n = 840); also: % is scaled to controls: 0 for no effect and ±100 for the full control effect
VDR cytotox – counter-screen for vitamin D receptor inhibitors: cytotoxicity. shares compounds with VDR inhibitor. cytotoxicity counter-screen, cell viability, qHTS. Potency, µM (series often up to 48.3 µM), for inactives: at the top dose activity change, negative = cytotoxicity, most hits filed as cytotoxic. actives 18% (n = 840). AID 602204;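 also: plate controls were DMSO for no effect and high-concentration cycloheximide for full effect; nearly all actives have a fitted effect of over 75% in size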
TbPYK inh – confirmation of Trypanosoma brucei pyruvate kinase inhibitors | shares compounds with PLK1 PBD inh | recombinant TbPYK, Kinase-Glo ATP luminescence | Potency, µM (series often up to 76.9 µM), for inactives: top-dose activity change, negative = inhibition, hits mostly inhibitors | actives 67% (n = 890) | AID 720569; also: % is scaled to controls: 0 for no effect and ±100 for the full control effect; nearly all actives have a fitted effect of over 70% in size
TbPYK orthogonal – inhibits T. brucei pyruvate kinase in orthogonal ADP-Glo assay. actives 62% (n = 890). recombinant TbPYK, ADP-Glo luminescence, 60 min. Potency, µM (highest dose often 76.9 µM), without a hit: at the highest dose activity change, negative = inhibition, usual class: inhibitors. shares compounds with PLK1 PBD inh; also: % is scaled to controls: 0 for no effect and ±100 for the full control effect; nearly all actives have a fitted effect of over 75% in size
* hit, by the source's call; ? = inconclusive; nt = no result shown; [ ] = another dose, or the depositor's remark. In the library only some 6% were active in any assay of this set; here they are far more common. Calls follow the shape of the dose curve; as a rule, active = well fitted curve in the direction sought with a large enough effect; inconclusive = small, poorly fitted or top-dose-only effect, or another doubt; inactive = no such curve, though single readings can be large; an effect the other way counts as inactive or inconclusive. Potency is read from the fitted curve at half-maximal effect.

SMILES	PLK1 PBD inh	Tau fluor cs	Tau FP inhib	Sfp PPTase inh	Tau fibril ThT	VDR inhibitor	TbPYK inh	TbPYK orthogonal	others
Cc1nn(Cc2ccccc2)c(C)c1C=C1C(=O)NC(=S)NC1=O	15µM*	0.6%	-4.9%	-96.9%	?	25.1µM*	6.31µM*	?	VDR confirm=9.47*;VDR FP fluor=?;VDR bla=?;VDR cytotox=-4.0%
NC(=NCc1ccc(Cl)cc1)SCCCc1cnc[nH]1	nt	-6.4%	-5.1%	-1.7%	-3.3%	?	nt	nt
COc1ccccc1N1CCN(Cc2ccccc2)CC1	4.5%	nt	nt	?	nt	-17.2%	nt	nt
COC(=O)C1=C(C(=O)OC)SC2(S1)C(C(=O)OC)=C(C(=O)OC)Sc1c2ssc1=O	1.19µM*	nt	nt	nt	nt	2µM*	11.2µM*	14.1µM*
NC(=O)CNC(=O)[C@H](Cc1ccccc1)NC(=O)[C@H](CCCN=C(N)N)NC(=O)[C@@H](N)Cc1ccc(O)cc1	nt	-1.9%	-1.5%	19.3%	5.3%	2.0%	nt	nt
Cc1ncc2n1-c1ccc(Cl)cc1C(c1ccccc1F)=NC2O (stereo not drawn)	nt	nt	nt	-9.1%	nt	10.8%	nt	nt
COc1cc(/C=C/[N+](=O)[O-])ccc1OC(=O)c1cccnc1	3.36µM*	nt	nt	-93.6%	nt	25.1µM*	7.08µM*	15.8µM*	VDR confirm=6.7*;VDR FP fluor=?;VDR bla=?;VDR cytotox=?
CC1(O)C[C@]2(C)N(O)C3CCCC[C@@H]3N2O1 (stereo partly drawn)	-10.5%	-12.6%	-5.9%	-10.4%	-12.2%	9.6%	nt	nt
O=C(O)Cn1cc(C=C2C(=O)NC(=O)NC2=O)c2ccccc21	?	nt	nt	3.5%	nt	-7.4%	nt	nt
CCCCC[C@@H](/C=C/C=C\CCCCCCCCCC(=O)O)OO	nt	-1.0%	-4.0%	1.9%	0.5%	-12.5%	nt	nt
COc1ccc(C)cc1NC(=O)N(Cc1ccc2c(c1)OCO2)C1CCN(Cc2ccccc2)CC1	nt	-6.6%	0.9%	nt	-2.4%	6.2%	nt	nt
O=C1NC(=O)C(=Cc2coc3ccc(O)cc3c2=O)C(=O)N1	26.7µM*	-13.7%	-7.6%	12.6µM*	?	?	14.1µM*	?
O=C(O)CCC(=O)NCCC1=c2ccccc2=N/C1=C\c1c(O)n(Cc2ccc(F)cc2)c(=S)[nH]c1=O	1.19µM*	?	-1.7%	35.5µM*	?	20µM*	4.47µM*	14.1µM*	VDR confirm=5.97*;VDR FP fluor=?;VDR bla=8.3%;VDR cytotox=21.7%
CC1CCN(C(CC(=O)c2ccccc2)C(=O)c2ccccc2)CC1 (stereo not drawn)	?	nt	nt	nt	nt	25.1µM*	20µM*	12.6µM*	VDR confirm=10.6*;VDR FP fluor=?;VDR bla=?;VDR cytotox=?
COC(=O)[C@@H]1[C@@H](O)[C@@]2(O)c3c(OC)cc(OC)cc3O[C@@]2(c2ccc(OC)cc2)[C@H]1c1ccccc1	nt	-9.5%[11.6 µM]	-5.0%[11.6 µM]	9.8%	-9.3%[11.5 µM]	nt	nt	nt
CCCN1CCC[C@@H]2Cc3cn[nH]c3C[C@H]21	nt	-4.5%	-2.3%	?	-3.7%	0.2%	nt	nt
O=C1NC(=O)C(=Cc2c(Cl)cccc2Cl)C(=O)N1	4.74µM*	nt	nt	nt	nt	?	25.1µM*	35.5µM*
CCC(C)(C)O	nt	nt	nt	5.0%	nt	3.4%	nt	nt
CCN(CC)c1ccc(NC(=O)c2cccc(C)c2)cc1S(=O)(=O)Nc1ccccc1OC	2.99µM*	-28.9%	-14.3%	12.6µM*	?	50.1µM*	?	?	VDR confirm=?;VDR FP fluor=?;VDR bla=8.0%;VDR cytotox=-3.1%
COc1cc(O)c(C(=O)O)c(-c2cc(O)c(O)cc2C)c1	?	?	?	2.1%	25.1µM*	-21.4%	2µM*	10µM*
Cc1ccc(N2C(=O)NC(=O)/C(=C\c3ccoc3)C2=O)cc1	?	-5.7%	-5.1%	?	?	-8.5%	?	?
CCC1C2CC3C4N(C)c5ccccc5[C@]45CC(C2C5O)N3C1O (stereo partly drawn)	nt	-11.5%	-6.8%	10.3%	-9.7%	3.6%	nt	nt
Cn1nc(OC(=O)Nc2ccc(Cl)cc2)cc1C(F)(F)F	nt	-19.2%	?	5.4%	-8.7%	nt	nt	nt
O=C1NC(=O)C(=Cc2ccc(Sc3ccccc3)o2)C(=O)N1	0.67µM*	1.1%	3.6%	25.1µM*	?	39.8µM*	31.6µM*	35.5µM*	VDR confirm=10.6*;VDR FP fluor=?;VDR bla=?;VDR cytotox=?
CC(=O)OC1CC[C@]2(C)C(CCC3C2CC[C@]2(C)C(C4=CC(=O)OC4)C(OC(C)=O)CC32O)C1 (stereo partly drawn)	nt	-14.9%	-0.3%	-9.4%	-6.9%	12.7%	nt	nt
CN(C)c1ccc(CCN2CCOCC2)cc1	-1.6%	nt	nt	nt	nt	-27.0%	nt	nt
O=C1NC(=O)C(=Cc2cc(Cl)ccc2OCc2ccc(C(=O)O)cc2)C(=O)N1	7.52µM*	-16.7%	-16.7%	50.1µM*	?	50.1µM*	25.1µM*	31.6µM*	VDR confirm=?;VDR FP fluor=?;VDR bla=25.6%;VDR cytotox=19.0%
CN1c2ccccc2C(NCCCCCCC(=O)O)c2ccc(Cl)cc2S1(=O)=O (stereo not drawn)	nt	nt	nt	?	nt	0.5%	nt	nt
Cc1ccc(N2C(=O)NC(=O)/C(=C/c3ccc(-c4ccc(C(=O)O)c(Cl)c4)o3)C2=O)cc1	1.34µM*	-11.6%	3.5%	31.6µM*	?	?	7.08µM*	14.1µM*
O=C(Cc1ccccc1)OCCN1CCCCC1	-1.1%	-4.3%	3.9%	17.7%	2.1%	20.6%	nt	nt
